Source: PubChem BioAssay (EPA / NIEHS)
Active and inactive are the calls of the source. The calls were made as follows: active = hit-call score of the fitted dose curve at least 0.9, where 1 is the maximum; inactive = score below 0.9.

experiment: BSK_hDFCGF_Proliferation: Cell Proliferation Assessment in the BioMAP Diversity Plus: hDFCGF Assay (AID 2283059); conditions: primary human foreskin fibroblasts;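 also: curves fitted for both rise and fall of signal versus DMSO baseline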
Experimental: BSK_hDFCGF is a cell-based, multiplexed-readout assay that uses foreskin fibroblast, a human skin primary cell, with measurements taken at 24 hours after chemical dosing in a 96-well plate.BSK_hDFCGF_Proliferation is an assay component measured in the BSK_hDFCGF assay. It measures […] related to cell proliferation using Sulforhodamine staining technology.Data from the assay component BSK_hDFCGF_Proliferation was analyzed into 1 assay endpoint. This assay endpoint, BSK_hDFCGF_Proliferation, was analyzed with bidirectional fitting relative to DMSO as the negative control and baseline of activity. Using a type of viability reporter, measures of total protein for gain or loss-of-signal activity can be used to understand the viability at the cellular-level. Furthermore, this assay endpoint can be referred to as a secondary readout, because this assay has produced multiple assay endpoints where this one serves a viability function. To generalize the intended target to other relatable targets, this assay endpoint is annotated to the cell cycle intended target family, where the subfamily is proliferation.
The levels of cell surface (or secreted, indicated by the prefix "s") biomarker endpoints were measured by ELISA. Overt cytotoxicity to cells in confluent adherent cultures (all systems other than the BT system) was assessed by measuring total protein levels using sulforhodamine B (SRB) staining in parallel cultures at the time of biomarker measurements, indicated as SRB endpoints. For proliferation assays for adherent cell types, individual cell types are cultured at sub-confluence and relative cell numbers quantified by SRB staining at time points optimized for each system (48 h: 3C and CASM3C systems; 72 h: BT and HDF3CGF systems; 96 h: SAg system). SRB was performed by staining cells with 0.1% SRB after fixation with 10% TCA and reading wells at 560 nm.Viability and proliferation of PBMC (T cells) was quantified by Alamar Blue reduction for the SAg and BT systems. For PBMC viability (referred to as PBMC Cytotoxicity within the assay endpoint names), cells were plated (75,000/well in a 96-well plate) and then chemical samples added for 1 h before addition of activators, SEB and TSST-1 (20 ng/mL final concentration each). Cells were incubated for 90 h. Then, Alamar Blue (20 uL/well) (Invitrogen, Cat DAL1100) was added for 6 h, and the plates were read with a fluorescence microplate reader at 546/580 nm (excitation/emission). For PBMC proliferation, cells were plated and activated as above but incubated for only 16 h prior to addition of Alamar Blue. Plates were read after 6 h.

| SMILES | AC50 | outcome |
| --- | --- | --- |
| CN(C)c1ccc(C(=O)c2ccc(N(C)C)cc2)cc1 | 1.56 µM (active) | – |
| COc1cc(C=O)cc2c1[C@H](COC(N)=O)[C@]1(OC(C)=O)ON2C[C@H]2[C@@H]1N2C(C)=O | 0.0312 µM (active) | – |
| Cc1ccc(N)c(N)c1 | 14.7 µM (active) | – |
| CCCCCOC(=O)c1ccccc1C(=O)OCCCCC | – | inactive |
| Oc1ccc2ccc3cccc4ccc1c2c34 | 3.17 µM (active) | – |
| O=C(O)C1C2CCC(O2)C1C(=O)O (stereo not given) | 18.6 µM (active) | – |
| [As]#[In] | – | inactive |
| Nc1ccc(N=Nc2ccccc2)cc1 | 8 µM (active) | – |
| CCC(C)c1ccc(O)cc1 (stereo not given) | – | inactive |
| CC(C)(C)OOC(=O)c1ccccc1 | 20 µM (active) | – |
| O=C(N[C@H](c1ccccc1)[C@@H]1CN2CCC1CC2)c1c(Cl)ccc(C(F)(F)F)c1Cl | 26.5 µM (active) | – |
| C=CCc1ccc2c(c1)OCO2 | – | inactive |
| O=[N+]([O-])c1ccc(Oc2ccc(Cl)cc2Cl)cc1 | 20 µM (active) | – |
| C[N+](C)(C)CC1CO1 (stereo not given) | – | inactive |
| Clc1ccccc1Cl | – | inactive |
| Nc1ccc(Cc2ccc(N)cc2)cc1 | – | inactive |
| Nc1ccc(Oc2ccc(N)cc2)cc1 | 4.11 µM (active) | – |
| O=C1CCCO1 | – | inactive |
| C[C@]12C=CC3=C4CCC(=O)C=C4CC[C@H]3[C@@H]1CC[C@@H]2O | – | inactive |
| CCCCC(CC)COC(=O)c1ccc(C(=O)OCC(CC)CCCC)c(C(=O)OCC(CC)CCCC)c1 (stereo not given) | – | inactive |

| SMILES | AC50 | outcome |
| --- | --- | --- |
| Clc1ccc(C(c2ccc(Cl)cc2)C(Cl)Cl)cc1 | 11.9 µM (active) | – |
| c1ccc(N=Nc2ccccc2)cc1 | – | inactive |
| c1ccc(NNc2ccccc2)cc1 | – | inactive |
| O=Cc1ccco1 | – | inactive |
| ClC1=C(Cl)C2(Cl)C3C(Cl)C=CC3C1(Cl)C2(Cl)Cl (stereo not given) | 10.3 µM (active) | – |
| CCCCCCCCCCCCCN1CC(C)OC(C)C1 (stereo not given) | 0.541 µM (active) | – |
| Nc1ccc(Cl)cc1N | 11.2 µM (active) | – |
| Cc1ccc([N+](=O)[O-])cc1 | – | inactive |
| CCCCOC(=O)c1ccccc1C(=O)OCc1ccccc1 | – | inactive |
| ClC1=C(Cl)[C@]2(Cl)[C@H]3[C@H]([C@@H]4C=C[C@H]3C4)[C@@]1(Cl)C2(Cl)Cl | 5.71 µM (active) | – |
| Nc1cc(Cl)cc(C(=O)O)c1Cl | – | inactive |
| Cc1ccc(N=C=O)cc1N=C=O | – | inactive |
| OCCCl | – | inactive |
| Nc1ccc([N+](=O)[O-])cc1 | 20 µM (active) | – |
| CCN(CC)N=O | – | inactive |
| O=C(Oc1ccc(Br)cc1)N1CCN2CCC1CC2 | – | inactive |
| Brc1ccc(Oc2ccccc2)cc1 | – | inactive |
| O=C(Nc1ccccc1)c1ccccc1I | – | inactive |
| CN(C)c1ccccc1 | – | inactive |
| CS(=O)(=O)NC(=O)c1cc(Oc2ccc(C(F)(F)F)cc2Cl)ccc1[N+](=O)[O-] | – | inactive |
